Source: PubChem BioAssay (NCATS)
Inconclusive results are not listed. Values without a mark were called inactive. Calls come from the whole dose curve; as a rule, active = well fitted inhibition curve with a large enough effect; inconclusive = small, poorly fitted or top-dose-only effect; inactive = flat fitted curve, though single readings scatter.

target: Calcium and integrin-binding protein 1 (Homo sapiens) (UniProt Q99828); assay: Primary qHTS for Identification of Calcium Integrin Binding Protein 1 (CIB1) Competitor (AID 1508620); conditions: CIB1-GST / FITC-alphaIIb peptide fluorescence polarization; series mostly up to 114 µM; activity change, negative = inhibition: at the top concentration; note: top concentration of the series differs between compounds
In short: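 Fluorescence polarization competition: GST-tagged CIB1 (1 uM final) preincubated with compound 15 min at room temperature, then FITC-labelled alphaIIb peptide (100 nM final) added. After 15 min at room temperature, polarization read at Ex 480/Em 540.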
% is set by controls: 0 for no effect and ±100 for the full control effect.

Calcium and integrin-binding protein 1 (Homo sapiens), sequence (Q99828 whole entry, looked up): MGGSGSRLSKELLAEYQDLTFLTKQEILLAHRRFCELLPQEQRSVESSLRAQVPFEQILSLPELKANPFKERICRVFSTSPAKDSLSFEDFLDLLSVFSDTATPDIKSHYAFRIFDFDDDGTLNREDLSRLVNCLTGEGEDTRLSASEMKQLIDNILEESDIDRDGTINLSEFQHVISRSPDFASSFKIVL

| SMILES | activity change, negative = inhibition |
| --- | --- |
| CC(CCC1(O)OC2CC3C4CCC5CC(O[C@@H]6O[C@H](CO)[C@@H](O)[C@H](O)[C@H]6O[C@@H]6O[C@@H](C)[C@H](O)[C@@H](O)[C@H]6O)C(O)CC5(C)C4CCC3(C)C2C1C)CO[C@@H]1O[C@H](CO)[C@@H](O)[C@H](O)[C@H]1O (some centres undefined) | -0.336% [at 30.2 µM] |
| CC1=C(C(=O)OCc2ccccc2)C(c2ccc(-c3ccccc3)cc2)NC(=O)N1CCCCCC(=O)O (centres undefined) | -17.8% |
| C=C1C(=O)OC2C1CCC(=C)C1CC(OC(C)=O)C(=C)C12 (centres undefined) | -6.76% |
| OC[C@H]1O[C@@H](OC[C@H]2O[C@@H](OC/C=C/c3ccccc3)[C@H](O)[C@@H](O)[C@@H]2O)[C@@H](O)[C@@H]1O | 0.368% [at 57.7 µM] |
| CC(C)=CCC(O)/C(C)=C/CO[C@@H]1O[C@H](CO)[C@@H](O)[C@H](O)[C@H]1O (some centres undefined) | 6.41% [at 57.7 µM] |
| C=C[C@H]1[C@H](O[C@@H]2O[C@H](CO)[C@@H](O)[C@H](O)[C@H]2O)OC=C(C(=O)OC)[C@H]1C/C=C(/C=O)[C@@H]1C(C(=O)OC)=CO[C@@H](O[C@@H]2O[C@H](CO)[C@@H](O)[C@H](O)[C@H]2O)[C@@H]1C=C | 3.41% [at 30.2 µM] |
| CC1CCC2(CO)C(C(=O)O)=CCCC2C1(C)CCc1ccoc1 (centres undefined) | -2.09% [at 57.7 µM] |
| Cc1cc(O)c(-c2ccc([C@@H](C)CN(C)C)cc2)c2c1[nH]c(=O)c1sccc12 | 5.07% |
| CC1CC[C@]2(C(=O)O)CC[C@]3(C(=O)O)C(=CCC4[C@@]5(C)CC[C@H](OC6OC(C)C(O)C(OC7OC(CO)C(O)C(O)C7O)C6O)C(C)(C)C5CC[C@]43C)C2C1C (some centres undefined) | 3.04% [at 30.2 µM] |
| CN(C)C/C=C/C(=O)Nc1cccc(C(=O)Nc2cccc(Nc3ncc(Cl)c(-c4c[nH]c5ccccc45)n3)c2)c1 | -8.56% |
| Cc1cc(=O)oc2c(C=O)c(O)ccc12 | -13.1% |
| CC/C=C\CCO[C@@H]1O[C@H](CO)[C@@H](O)[C@H](O)[C@H]1O | -12.2% |
| O=C(/C=C/c1ccccc1)OC[C@]12O[C@H]1[C@@H](O)[C@@H]1C=CO[C@@H](O[C@@H]3O[C@H](CO)[C@@H](O)[C@H](O)[C@H]3O)[C@@H]12 | 0.537% [at 57.7 µM] |
| Cc1ccc([N+](=O)[O-])cc1S(=O)(=O)N(C)/N=C/c1cnc2ccc(Br)cn12 | -18.1% |
| C[C@@H]1O[C@@H](O[C@H]2[C@H](O)[C@@H](O)[C@H](O[C@H]3[C@H](O[C@H]4CC[C@@]5(C)C(=CC[C@@H]6C5CC[C@]5(C)[C@@H]7[C@H](C[C@@H]65)O[C@]5(CC[C@@](C)(CO[C@@H]6O[C@H](CO)[C@@H](O)[C@H](O)[C@H]6O)O5)[C@H]7C)C4)O[C@H](CO)[C@@H](O)[C@@H]3O)O[C@@H]2CO)[C@H](O)[C@H](O)[C@H]1O (some centres undefined) | 5.28% [at 30.2 µM] |
| CC(C)=C/C=C\[C@H](C)[C@H]1CC[C@]2(C)C[C@@H]3C(C)=CC(=O)C3/C(CO)=C\C[C@@H]12 (some centres undefined) | 2.22% [at 57.7 µM] |
| O=C(c1cc2c(cc1F)OC(c1ccc(F)cc1)(c1ccc(Cl)cc1Cl)O2)N1CCOCC1 (centres undefined) | 3.44% |
| CC(C)=CCC[C@](C)(O[C@@H]1O[C@H](CO[C@@H]2O[C@H](CO)[C@@H](O)[C@H](O)[C@H]2O)[C@@H](O)[C@H](O)[C@H]1O)C1CC[C@]2(C)[C@@H]1[C@H](O)CC1[C@@]3(C)CC[C@H](O[C@@H]4O[C@H](CO)[C@@H](O)[C@H](O)[C@H]4O[C@@H]4O[C@H](CO)[C@@H](O)[C@H](O)[C@H]4O)C(C)(C)[C@@H]3CC[C@]12C (some centres undefined) | -0.481% [at 30.2 µM] |
| CC(=O)O[C@]1(C(C)=O)CC[C@H]2[C@@H]3C[C@H](C)C4=CC(=O)C=C[C@]4(C)[C@@]3(F)[C@@H](O)C[C@@]21C | 2.05% |
| C=C1C(=O)OC2/C=C(\CO)CC/C=C(\C=O)CC(OC(=O)CC(C)C)C12 (centres undefined) | 3.99% [at 57.7 µM] |
| COC(=O)C1=CO[C@@H](O[C@@H]2O[C@H](CO[C@@H]3O[C@H](COC(=O)/C=C/c4cc(OC)c(O)c(OC)c4)[C@@H](O)[C@H](O)[C@H]3O)[C@@H](O)[C@H](O)[C@H]2O)[C@@H]2C(CO)=CC[C@H]12 | -5.27% [at 30.2 µM] |
| C=C(C(=O)O)C1CC(O)C2(C)CCCC(=C)C2C1 (centres undefined) | 3.78% |
| CC/C=C/CC1=C(CCCCC(CCC(=O)O)OC(C)=O)CCC1=O (centres undefined) | -19.2% [at 57.7 µM] |
| CC(C)=CCC[C@](C)(O)[C@H]1CC[C@]2(C)[C@@H]1[C@H](O)CC1[C@@]3(C)CC[C@H](O)C(C)(C)[C@@H]3[C@@H](O[C@@H]3O[C@H](CO)[C@@H](O)[C@H](O)[C@H]3O[C@@H]3O[C@H](CO)[C@@H](O)[C@H](O)[C@H]3O)C[C@]12C (some centres undefined) | 0.05% [at 30.2 µM] |
